Assay results reported in PubChem BioAssay (EPA / NIEHS).
Active and inactive are the calls of the source. Rule for the calls: active = hit-call score of the fitted dose curve at least 0.9, where 1 is the maximum; inactive = score below 0.9.

Columns and labels:
[1] = read-out: Macrophage colony-stimulating factor (MCSF), CSF1 (gene 1435); experiment: BSK_hDFCGF_MCSF: BioMAP Diversity Plus: hDFCGF Assay for Macrophage colony-stimulating factor (MCSF) Biomarker Activity (AID 2283060); conditions: primary human foreskin fibroblasts; actives raise or lower the signal
Procedure, shortened: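 M-CSF levels, determined by ELISA, are taken at 24 h after dosing human skin fibroblasts. Responses in either direction are fitted with DMSO serving as the baseline.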

[2] = read-out: Monokine induced gamma interferon (MIG), CXCL9 (gene 4283); experiment: BSK_hDFCGF_MIG: BioMAP Diversity Plus: hDFCGF Assay for Monokine induced gamma interferon (MIG) Biomarker Activity (AID 2283063); conditions: primary human foreskin fibroblasts; actives raise or lower the signal
Procedure, shortened: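 MIG signal, determined by ELISA, reflects 24 h chemical exposure of human skin primary fibroblasts. DMSO serves as negative control and baseline.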

[3] = read-out: Vascular cell adhesion molecule 1 (VCAM1), VCAM1 (gene 7412); experiment: BSK_hDFCGF_VCAM1: BioMAP Diversity Plus: hDFCGF Assay for Vascular cell adhesion molecule 1 (VCAM1) Biomarker Activity (AID 2283065); conditions: primary human foreskin fibroblasts; actives raise or lower the signal;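 for AC50: VCAM-1 protein level quantified by ELISA after 24 h chemical exposure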
Procedure, shortened: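 Cells are dosed, cultured for 24 h, then VCAM-1 is quantified by ELISA; signal increases and decreases are both fitted relative to DMSO.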

[4] = read-out: Plasminogen activator inhibitor-1 (PAI1), SERPINE1 (gene 5054); experiment: BSK_hDFCGF_PAI1: BioMAP Diversity Plus: hDFCGF Assay for Plasminogen activator inhibitor-1 (PAI1) Biomarker Activity (AID 2283066); conditions: primary human foreskin fibroblasts; actives raise or lower the signal
Procedure, shortened: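 Human foreskin fibroblast primary cells, 24 h chemical exposure; PAI-1 measured by ELISA. Bidirectional fitting relative to DMSO; parallel cultures stained with SRB for total protein to flag overt cytotoxicity.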

[5] = read-out: Intercellular Adhesion Molecule 1 (ICAM1), ICAM1 (gene 3383); experiment: BSK_KF3CT_ICAM1: BioMAP Diversity Plus: KF3CT Assay for Intercellular Adhesion Molecule 1 (ICAM1) Biomarker Activity (AID 2283067); conditions: primary human keratinocytes with fibroblasts; actives raise or lower the signal
Procedure, shortened: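 Dose the keratinocyte/fibroblast co-culture, wait 24 h, measure ICAM-1 by ELISA, then fit increases or decreases against DMSO. Cytotoxicity is checked in parallel cultures by SRB total-protein staining.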

[6] = read-out: Interferon-gamma inducible Protein 10 (IP10), CXCL10 (gene 3627); experiment: BSK_KF3CT_IP10: BioMAP Diversity Plus: KF3CT Assay for Interferon-gamma inducible Protein 10 (IP10) Biomarker Activity (AID 2283068); conditions: primary human keratinocytes with fibroblasts; actives raise or lower the signal
Procedure, shortened: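 In a primary skin co-culture of keratinocytes and fibroblasts, IP-10 is quantified by ELISA at 24 h after dosing. SRB staining of parallel wells monitors overt toxicity. Curves are fitted both directions against DMSO.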

[7] = BSK_KF3CT_SRB: Viability Assessment in the BioMAP Diversity Plus: KF3CT Assay (AID 2283069); conditions: primary human keratinocytes with fibroblasts;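 note: fitted for both signal gain and loss against DMSO baseline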
Procedure, shortened: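 Keratinocytes co-cultured with foreskin fibroblasts (human primary); chemical added, 24 h; fix 10% TCA, stain 0.1% SRB, A560. Bidirectional fit vs DMSO.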

[8] = read-out: Interleukin-1 alpha (IL1a), IL1A (gene 3552); experiment: BSK_KF3CT_IL1a: BioMAP Diversity Plus: KF3CT Assay for Interleukin-1 alpha (IL1a) Biomarker Activity (AID 2283070); conditions: primary human keratinocytes with fibroblasts; actives raise or lower the signal
Procedure, shortened: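 Chemicals were dosed onto co-cultured human keratinocytes and foreskin fibroblasts, IL-1a was quantified by ELISA at 24 h, and activity was fitted in both directions relative to DMSO controls.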

[9] = read-out: Transforming growth factor beta 1 (TGFb1), TGFB1 (gene 7040); experiment: BSK_KF3CT_TGFb1: BioMAP Diversity Plus: KF3CT Assay for Transforming growth factor beta 1 (TGFb1) Biomarker Activity (AID 2283072); conditions: primary human keratinocytes with fibroblasts; actives raise or lower the signal
Procedure, shortened: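 Human keratinocyte/foreskin fibroblast co-culture; TGF-b1 measured by ELISA 24 h after dosing, fitted bidirectionally versus DMSO. Cytotoxicity checked in parallel cultures by total protein (SRB staining, 560 nm).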

[10] = read-out: C-C motif chemokine 2 (Homo sapiens) (UniProt P13500); experiment: BSK_KF3CT_MCP1: BioMAP Diversity Plus: KF3CT Assay for Monocyte Chemoattractant Protein 1 (MCP1/CCL2) Biomarker Activity (AID 2283073); conditions: primary human keratinocytes with fibroblasts; actives raise or lower the signal
Procedure, shortened: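 Keratinocytes and foreskin fibroblasts were co-cultured, dosed with chemical, and sampled 24 h later. MCP-1 was quantified by ELISA, and the endpoint was analyzed with bidirectional fitting using DMSO as negative control.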

[11] = read-out: Matrix Metallopeptidase 9 (MMP9), MMP9 (gene 4318); experiment: BSK_KF3CT_MMP9: BioMAP Diversity Plus: KF3CT Assay for Matrix Metallopeptidase 9 (MMP9) Biomarker Activity (AID 2283074); conditions: primary human keratinocytes with fibroblasts; actives raise or lower the signal;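 for AC50: MMP9 protein level quantified by ELISA in the co-culture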
Procedure, shortened: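 Human keratinocyte/foreskin fibroblast co-culture; compound added; 24 h; MMP-9 by ELISA; bidirectional fit vs DMSO baseline.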

[12] = read-out: urokinase plasminogen activator (uPA), PLAU (gene 5328); experiment: BSK_KF3CT_uPA: BioMAP Diversity Plus: KF3CT Assay for urokinase plasminogen activator (uPA) Biomarker Activity (AID 2283075); conditions: primary human keratinocytes with fibroblasts; actives raise or lower the signal
Procedure, shortened: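 ELISA readout of uPA, analyzed for signal gain or loss relative to DMSO, from a human primary keratinocyte–foreskin fibroblast co-culture measured 24 h after chemical treatment.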

[13] = read-out: CD40, CD40 (gene 958); experiment: BSK_LPS_CD40: BioMAP Diversity Plus: LPS Assay for CD40 Biomarker Activity (AID 2283076); conditions: primary human HUVEC with PBMC; actives raise or lower the signal
Procedure, shortened: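 CD40 signal, measured by ELISA, is fitted in both directions relative to DMSO vehicle. The system is an LPS-driven human vascular primary co-culture of endothelial cells and PBMC, sampled 24 h after compound addition.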

[14] = read-out: E-selectin (Homo sapiens) (UniProt P16581); experiment: BSK_LPS_Eselectin: BioMAP Diversity Plus: LPS Assay for Eselectin Biomarker Activity (AID 2283077); conditions: primary human HUVEC with PBMC; actives raise or lower the signal
Procedure, shortened: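 Signal of E-selectin, detected by ELISA, served as the endpoint; cells were umbilical vein endothelium with PBMC, read 24 h after treatment. DMSO defined baseline, and both increases and decreases were fitted.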

[15] = read-out: Interleukin-8 (IL8), CXCL8 (gene 3576); experiment: BSK_LPS_IL8: BioMAP Diversity Plus: LPS Assay for Interleukin-8 (IL8) Biomarker Activity (AID 2283078); conditions: primary human HUVEC with PBMC; actives raise or lower the signal
Procedure, shortened: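 Endothelial cells and PBMC from human donors are co-cultured, treated with chemicals and LPS, then assayed for IL-8 by ELISA after 24 h. Parallel SRB staining (0.1% SRB after 10% TCA fixation, 560 nm) flags cytotoxicity.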

[16] = BSK_LPS_SRB: Viability Assessment in the BioMAP Diversity Plus: LPS Assay (AID 2283079); conditions: primary human HUVEC with PBMC;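 note: total protein by sulforhodamine B absorbance as a cytotoxicity measure; measured one day after compound addition; fitted in both directions against DMSO so loss or gain of signal counts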
Procedure, shortened: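 Overt cytotoxicity was gauged by sulforhodamine B total-protein staining in a primary human vascular endothelial and mononuclear cell co-culture 24 h post-dosing. Activity was fitted in both directions relative to DMSO.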

[17] = read-out: TIMP metallopeptidase inhibitor 1 (TIMP1), TIMP1 (gene 7076); experiment: BSK_hDFCGF_TIMP1: BioMAP Diversity Plus: hDFCGF Assay for TIMP metallopeptidase inhibitor 1 (TIMP1) Biomarker Activity (AID 2283062); conditions: primary human foreskin fibroblasts; actives raise or lower the signal
Procedure, shortened: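 Fibroblasts from human foreskin are treated with test chemical and harvested at 24 h. TIMP-1 is quantified by ELISA, and gain or loss of signal is scored against DMSO.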

[18] = read-out: TIMP metallopeptidase inhibitor 2 (TIMP2), TIMP2 (gene 7077); experiment: BSK_KF3CT_TIMP2: BioMAP Diversity Plus: KF3CT Assay for TIMP metallopeptidase inhibitor 2 (TIMP2) Biomarker Activity (AID 2283071); conditions: primary human keratinocytes with fibroblasts; actives raise or lower the signal
Procedure, shortened: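 Co-culture of human primary keratinocytes and foreskin fibroblasts, measured 24 h after chemical dosing. TIMP-2 quantified by ELISA and fitted in both directions relative to DMSO. Cytotoxicity checked in parallel cultures by SRB total-protein staining.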

[19] = read-out: Matrix Metallopeptidase 1 (MMP1), MMP1 (gene 4312); experiment: BSK_hDFCGF_MMP1: BioMAP Diversity Plus: hDFCGF Assay for Matrix Metallopeptidase 1 (MMP1) Biomarker Activity (AID 2283064); conditions: primary human foreskin fibroblasts; actives raise or lower the signal
Procedure, shortened: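 hDFCGF primary fibroblasts (human foreskin); chemical added; 24 h; MMP1 by ELISA; bidirectional fit vs DMSO.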

Measured: AC50

E-selectin (Homo sapiens), sequence (P16581 whole entry, looked up): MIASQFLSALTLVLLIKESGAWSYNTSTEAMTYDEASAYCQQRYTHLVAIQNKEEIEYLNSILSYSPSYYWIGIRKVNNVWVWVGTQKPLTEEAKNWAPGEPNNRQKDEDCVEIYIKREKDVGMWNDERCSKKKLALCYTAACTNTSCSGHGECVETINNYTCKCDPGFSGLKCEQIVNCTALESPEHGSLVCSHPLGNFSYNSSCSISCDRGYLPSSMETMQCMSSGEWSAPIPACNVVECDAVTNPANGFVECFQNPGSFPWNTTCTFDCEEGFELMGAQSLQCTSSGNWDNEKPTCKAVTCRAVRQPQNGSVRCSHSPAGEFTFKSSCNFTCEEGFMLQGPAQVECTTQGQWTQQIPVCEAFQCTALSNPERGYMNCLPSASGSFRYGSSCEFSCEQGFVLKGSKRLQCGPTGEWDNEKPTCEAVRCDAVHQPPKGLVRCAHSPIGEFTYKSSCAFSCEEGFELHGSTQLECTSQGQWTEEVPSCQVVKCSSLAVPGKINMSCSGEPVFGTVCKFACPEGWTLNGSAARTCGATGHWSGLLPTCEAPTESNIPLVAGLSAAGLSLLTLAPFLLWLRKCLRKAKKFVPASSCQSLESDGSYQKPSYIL

C1CCC(SSC2CCCCC2)CC1
active: [1] 20 µM | [3] 38.4 µM | [4] 30.8 µM | [6] 30 µM | [9] 5.33 µM | [11] 13.7 µM
not listed: [17] | [18] | [19]
inactive: all other assays above

Cc1nc(-c2ccc3c(c2)CCN(CCC2CCC(NC(=O)/C=C/c4ccc(F)cc4)CC2)CC3)no1 (stereo not given)
active: [13] 3.86 µM | [15] 6.69 µM
not listed: [7] | [19]
inactive: all other assays above

Cc1cccc(C)c1O
not listed: [18] | [19]
inactive: all other assays above

NCCO
not listed: [3] | [17]
inactive: all other assays above

CCNc1cccc(C)c1
not listed: [3] | [19]
inactive: all other assays above

COC(=O)c1ccc(O)cc1
not listed: [7] | [17] | [18]
inactive: all other assays above

CCOC(=O)C(C)(C)Oc1ccc(Cl)cc1
not listed: [7] | [17] | [18]
inactive: all other assays above

CCCCC(CC)COC(=O)CC(C(=O)OCC(CC)CCCC)S(=O)(=O)O (stereo not given)
active: [1] 9.34 µM | [17] 20 µM | [2] 11.8 µM | [3] 6.62 µM | [4] 9.12 µM | [5] 11.8 µM | [6] 6.69 µM | [7] 8.47 µM | [8] 8.83 µM | [9] 2.66 µM | [10] 3.25 µM | [11] 4.84 µM | [12] 12 µM | [13] 32.3 µM | [14] 38 µM | [15] 31.6 µM | [16] 30.7 µM

CC(=O)OCCOCCOCCOC(C)=O
not listed: [7] | [17] | [19]
inactive: all other assays above

CC(=O)OC/C=C(\C)CCC=C(C)C
not listed: [17]
inactive: all other assays above

Cc1cc(NC(=O)C(=O)O)cc(C)c1Oc1ccc(O)c2c1CCC2
not listed: [18] | [19]
inactive: all other assays above

CCCCOC(=O)CCCCCCCCC(=O)OCCCC
not listed: [3] | [17] | [18]
inactive: all other assays above

CC(C)(C)c1cc(O)c(C(C)(C)C)cc1O
active: [1] 17.6 µM | [2] 20 µM | [3] 20 µM | [14] 7.72 µM | [15] 1.39 µM
not listed: [17]
inactive: all other assays above

Cc1cccc(Nc2cc(Cl)nc(SCC(=O)O)n2)c1C
not listed: [3] | [7] | [17]
inactive: all other assays above

CCCCCCCCCCCC(=O)OC
not listed: [3] | [7] | [17]
inactive: all other assays above
